Experiment [1] is described as follows: qHTS assay to identify small molecule that activate the aryl hydrocarbon receptor (AhR) signaling pathway - cell viability counter screen (AID 743086).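 Note: HepG2 liver cells carrying the AhR DRE luciferase reporter; series mostly up to about 70 µM; nearly all actives have a fitted effect of over 45% in size.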 The procedure, abridged: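 HepG2-AhR-luc (HG2L7.5c1) cells, 4000/well, were preincubated 5 h at 37C, exposed to compound in qHTS format for 24 hr at 37C, then given CellTiter-Fluor for 30 min; viability was read as fluorescence in the reporter wells.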

Experiment [2] has as its target Peroxisome proliferator-activated receptor gamma (Homo sapiens) (UniProt P37231). The experiment in a line: qHTS assay to identify small molecule agonists of the peroxisome proliferator-activated receptor gamma (PPARg) signaling pathway (AID 743094; active = well fitted activation curve with a large enough effect in the signal ratio in the repeat runs, not every such curve was filed as active; the % refers to the signal ratio). The procedure, abridged:
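Agonist activity was taken from a beta-lactamase reporter (FRET substrate, 1 h at room temperature) in HEK293H cells carrying a PPARg UAS-bla construct. Compounds in DMSO were incubated 17 h at 37C after a 5 h cell pre-incubation.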

Experiment [3] in a line: qHTS assay to identify small molecule antagonists of the peroxisome proliferator-activated receptor gamma (PPARg) signaling pathway - cell viability counter screen (AID 743194). Note: nearly all actives have a fitted effect of over 55% in size. The procedure, abridged:
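PPARg-UAS-bla HEK293H cells were plated, rested 5 h at 37 C, then treated with compounds plus rosiglitazone (50 nM final) for 17 h at 37 C; viability was then read by CellTiter-Glo luminescence after 30 min at room temperature.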

A short description of experiment [4]: qHTS assay for small molecule agonists of the antioxidant response element (ARE) signaling pathway (AID 743202; active = well fitted activation curve with a large enough effect in the signal ratio in the repeat runs, not every such curve was filed as active; the % refers to the signal ratio; note: potency is the fitted concentration of half-maximal effect). The procedure, abridged: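 Steps: seed ARE-bla HepG2 cells (2,000/well); incubate 5 h at 37 C; add compounds by pin tool; incubate 16 h at 37 C; add FRET substrate; read fluorescence after 2 h at RT.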
Experiment [5] can be described thus: qHTS assay for small molecule agonists of the antioxidant response element (ARE) signaling pathway - cell viability counter screen (AID 743203; calls by dose curve; note: nearly all actives have a fitted effect of over 55% in size; note: potency is the fitted concentration of half-maximal effect). Put shortly: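 Viability counter screen: CellTiter-Glo luminescence, read after 30 min at room temperature, in ARE-bla HepG2 wells. Compound exposure lasted 16 h at 37C/5% CO2, following a 5 h pre-incubation of the cells after plating.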

Experiment [6] can be described thus: qHTS assay for small molecule activators of the heat shock response signaling pathway - cell viability counter screen (AID 743209). Note: nearly all actives have a fitted effect of over 50% in size. The procedure, abridged:
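Cytotoxicity counter screen run in the same wells as the heat-shock bla reporter assay: HeLa HSE-bla cells, 5 h compound exposure at 37 C, viability read by CellTiter-Glo luminescence.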

Experiment [7] can be described thus: qHTS assay for small molecule activators of the heat shock response signaling pathway (AID 743210; active = well fitted activation curve with a large enough effect in the signal ratio in the repeat runs, with a control signal flat, not every such curve was filed as active; the % refers to the signal ratio;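 note: HeLa cells with beta-lactamase reporter driven by heat shock elements; series mostly up to about 63 µM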). The procedure, abridged: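 Activation of heat shock element-controlled beta-lactamase expression is measured in HeLa cells by LiveBLAzer FRET fluorescence, with compound exposure lasting 5 h at 37 C and substrate loading 2.5 h at room temperature.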
Experiment [8] in a line: qHTS assay to identify small molecule agonists of the peroxisome proliferator-activated receptor delta (PPARd) signaling pathway - cell viability counter screen (AID 743211). Note: nearly all actives have a fitted effect of over 55% in size. The procedure, abridged:
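Read-out: CellTiter-Glo luminescence, 30 min RT, measured in the same wells as the beta-lactamase reporter. Cells: GeneBLAzer PPAR delta UAS-bla HEK293H, 3000 cells/well, compound exposure 17 h at 37C.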

Experiment [9] concerns the target Peroxisome proliferator-activated receptor gamma (Homo sapiens) (UniProt P37231). The experiment can be described thus: qHTS assay to identify small molecule antagonists of the peroxisome proliferator-activated receptor gamma (PPARg) signaling pathway (AID 743191; calls by dose curve; note: nearly all actives have a fitted effect of over 30% in size; note: potency is the fitted concentration of half-maximal effect). The procedure, abridged:
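GeneBLAzer PPARg UAS-bla HEK293H cells carrying a UAS-driven beta-lactamase reporter were plated at 3000 cells/well, preincubated 5 h at 37C, then given compound for 17 h at 37C; LiveBLAzer B/G FRET substrate was read after 1 h at room temperature.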

Inconclusive results are not listed. Activity calls are given as the source filed them. Unless noted, calls come from the whole dose curve; as a rule, active = well fitted curve in the direction sought with a large enough effect in the repeat runs; inconclusive = weak or mixed curves; inactive = no such curve, though single readings can be large; an effect the other way counts as inactive or inconclusive.

Sequence of Peroxisome proliferator-activated receptor gamma (Homo sapiens) (P37231 whole entry, looked up): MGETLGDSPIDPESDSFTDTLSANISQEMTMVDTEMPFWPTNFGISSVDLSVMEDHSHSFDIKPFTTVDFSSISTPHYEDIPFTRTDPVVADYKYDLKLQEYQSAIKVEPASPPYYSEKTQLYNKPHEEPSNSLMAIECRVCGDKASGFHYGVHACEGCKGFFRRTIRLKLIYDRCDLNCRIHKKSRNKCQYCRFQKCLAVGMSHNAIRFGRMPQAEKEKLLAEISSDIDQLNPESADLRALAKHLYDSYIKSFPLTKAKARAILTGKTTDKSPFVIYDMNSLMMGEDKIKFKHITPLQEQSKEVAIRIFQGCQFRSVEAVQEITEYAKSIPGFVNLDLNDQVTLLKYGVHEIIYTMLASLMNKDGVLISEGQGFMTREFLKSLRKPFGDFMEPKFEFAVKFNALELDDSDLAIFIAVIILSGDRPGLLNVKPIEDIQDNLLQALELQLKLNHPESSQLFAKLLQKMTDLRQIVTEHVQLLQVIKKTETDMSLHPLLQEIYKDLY

Take `CCCC(=O)O[C@]1(C(=O)COC(=O)CC)CC[C@H]2[C@@H]3CCC4=CC(=O)CC[C@]4(C)[C@H]3[C@@H](O)C[C@@]21C`: the Potency entry in experiment [1], in experiment [2], in [3], in experiment [4], in experiment [5] and in [6] was “inactive” each time. The Potency result in [7] was “inactive”.

Take `N#C/C(=C1/SC[C@@H](c2ccc(Cl)cc2Cl)S1)n1ccnc1`: the Potency result in [1], in experiment [3], in experiment [6], in experiment [7] and in experiment [8] was “inactive” throughout.

As to `CCOC(=O)C(C)Oc1ccc(Oc2nc3ccc(Cl)cc3o2)cc1` (stereo not given), the Potency entry in [1], in experiment [2], in [3], in experiment [5], in experiment [6] and in experiment [7] was “inactive” each time. Also, the Potency result in [8] was “inactive”.

For the compound `CC(=O)N(c1onc(C)c1C)S(=O)(=O)c1ccc(N)cc1`, the Potency entry in experiment [3], in [4], in experiment [5], in [6], in experiment [7] and in experiment [8] was “inactive” each time.

`c1cc[c]([Bi]([c]2ccccc2)[c]2ccccc2)cc1`: the Potency result in [1], in experiment [3], in experiment [5], in [6] and in experiment [8] was “inactive” in each case.

As to `COC(=O)c1cc(Cl)ccc1NS(=O)(=O)C(F)(F)F`, the Potency entry in [9], in [3], in [4], in experiment [5], in experiment [6] and in experiment [7] was “inactive” throughout. Moreover, the Potency result in experiment [8] is “inactive”.

For the compound `Nc1ccc(C(=O)OCCCOC(=O)c2ccc(N)cc2)cc1`, the Potency entry in experiment [1], in experiment [2], in experiment [5], in experiment [6] and in experiment [7] was “inactive” each time. The Potency in experiment [9] was 43.6 µM (active).

In the case of `Nc1ccc(Cl)cc1[N+](=O)[O-]`, the Potency result in experiment [1], in [2], in [3], in [4], in [5] and in [6] was “inactive” throughout. For the same compound, in experiment [8], the Potency result is “inactive”.

Turning to `C=CC(C)(C)CC(=O)OC`, the Potency result in [1], in experiment [3], in experiment [4], in experiment [5], in experiment [6] and in experiment [7] was “inactive” in each case. Moreover, the Potency entry in [8] was “inactive”.

As to `O=C1OCCN1/N=C/c1ccc([N+](=O)[O-])o1`, the Potency result in experiment [2], in experiment [3], in experiment [6], in experiment [7] and in experiment [8] was “inactive” throughout. The Potency in experiment [4] was 15 µM (active).

As for `CCOC(=O)N1CCC(n2c(=O)[nH]c3cc(Cl)ccc32)CC1`, the Potency result in experiment [3], in experiment [5], in experiment [6], in [7] and in experiment [8] was “inactive” each time. In [4], the Potency was 6.68 µM (active).

With `CCCCCCOC(=O)CCCCCCCC(=O)OCCCCCC`, the Potency result in [1], in [3], in experiment [4], in [5], in experiment [6] and in [7] was “inactive” throughout. For the same compound, the Potency entry in experiment [8] is “inactive”.

Turning to `COc1ccc([C@@H]2Sc3ccccc3NC(=O)[C@@H]2O)cc1`, the Potency entry in experiment [3], in experiment [4], in experiment [5], in experiment [6], in experiment [7] and in experiment [8] was “inactive” each time.

Regarding `CN1Cc2cc(C(=O)N3CCC(C4CCNCC4)CC3)ccc2N[C@@H](CC(=O)O)C1=O`, the Potency result in experiment [3], in experiment [5], in experiment [6], in experiment [7] and in [8] was “inactive” each time.

For `O=C(OCCOCCO)c1ccccc1Nc1cccc(C(F)(F)F)c1`, the Potency entry in experiment [2], in experiment [3], in experiment [5], in [6], in experiment [7] and in [8] was “inactive” in each case.

As for `Cn1c(=O)c2c(ncn2CC(=O)O)n(C)c1=O`, the Potency entry in [9], in experiment [3], in experiment [4], in experiment [5] and in [6] was “inactive” each time.

For `COc1cc2[nH]c(=O)[nH]c(=O)c2cc1OC`, the Potency result in experiment [1], in experiment [2], in [3], in experiment [4], in experiment [5] and in experiment [6] was “inactive” throughout. Besides, the Potency entry in experiment [7] was “inactive”.

Consider `CC1=NN(c2ccc(C(=O)O)cc2)C(=O)C1`, for which the Potency result in experiment [1], in experiment [2], in experiment [3], in experiment [4], in experiment [5] and in experiment [6] was “inactive” throughout. Moreover, the Potency entry in [7] and in [8] was “inactive” each time.

`O=C(CCCN1CCC(O)(c2ccc(Br)cc2)CC1)c1ccc(F)cc1`: the Potency result in [1], in experiment [2], in experiment [3] and in [7] was “inactive” each time. Further, the Potency in experiment [5] is 29.8 µM (active).

Take `COCCOC`: the Potency entry in experiment [1], in experiment [3], in [4], in [5], in [6] and in [7] was “inactive” throughout. Further, the Potency entry in experiment [8] is “inactive”.
